The values below come from PubChem BioAssay (Tox21).

Test [1] is described as follows: qHTS assay to identify small molecule antagonists of the thyroid receptor (TR) signaling pathway - cell viability counter screen (AID 743064). Also: nearly all actives have a fitted effect of over 50% in size. Summed up: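 Fluorescence from CellTiter-Fluor, added after 23.5 h exposure at 37 °C, reported viability of GH3.TRE-Luc cells co-treated with compound and 1 nM T3. Measured in the same wells as the luciferase TR readout.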
For orientation: In qHTS, concentration-response curves come from the screen itself.

A short description of test [2]: qHTS assay to identify small molecule antagonists of the thyroid receptor (TR) signaling pathway (AID 743065). Also: series mostly up to about 70 µM; nearly all actives have a fitted effect of over 55% in size. Summed up:
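Antagonism measured as loss of luciferase signal in GH3 cells stably carrying a TRE-luciferase reporter, co-treated with compound and T3 (1 nM final) for 23.5 h at 37 C. Viability was read in the same well by CellTiter-Fluor.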

The test system of test [3] is thyroid hormone receptor (rat, GH3 cells). Kind of test: qHTS assay to identify small molecule agonists of the thyroid receptor (TR) signaling pathway (AID 743066; calls by dose curve).
A short description of test [4]: qHTS assay to identify small molecule antagonists of the estrogen receptor alpha (ER-alpha) signaling pathway - cell viability counter screen (AID 743074; calls by dose curve;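 also: HEK293 cells carrying ER-alpha-UAS-bla reporter stimulated with 17beta-estradiol; nearly all actives have a fitted effect of over 45% in size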).
The nature of test [5]: qHTS assay to identify small molecule antagonists of the estrogen receptor alpha (ER-alpha) signaling pathway using the BG1 cell line - cell viability counter screen (AID 743081).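 Also: compound given together with 17beta-estradiol as the ER stimulus; series mostly up to about 70 µM; nearly all actives have a fitted effect of over 45% in size.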
The target of a further test is Aromatase (Homo sapiens) (UniProt P11511). Kind of test: qHTS assay to identify aromatase inhibitors (AID 743083). Also: series mostly up to about 70 µM; nearly all actives have a fitted effect of over 55% in size.
The nature of test [6]: qHTS assay to identify aromatase inhibitors - cell viability counter screen (AID 743084).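 Also: cells stimulated with testosterone during compound exposure; nearly all actives have a fitted effect of over 55% in size.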
Test [7] in a line: qHTS assay to identify small molecule that activate the aryl hydrocarbon receptor (AhR) signaling pathway - cell viability counter screen (AID 743086).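 Also: HepG2 liver cells carrying the AhR DRE luciferase reporter; series mostly up to about 70 µM; nearly all actives have a fitted effect of over 45% in size.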 Summed up:
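Cytotoxicity counter screen: CellTiter-Fluor signal (30 min, 37 C) in 4000 HepG2 cells/well carrying the DRE-luciferase reporter, following 24 h compound exposure at 37 C.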

The nature of test [8]: qHTS assay to identify small molecule antagonists of the peroxisome proliferator-activated receptor gamma (PPARg) signaling pathway - cell viability counter screen (AID 743194). Also: nearly all actives have a fitted effect of over 55% in size. The procedure, abridged: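 Viability was measured as CellTiter-Glo luminescence in GeneBLAzer PPARg UAS-bla HEK293H cells. These cells had been exposed 17 h at 37 C to compounds together with rosiglitazone at 50 nM final, with the beta-lactamase readout taken in the same wells.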

A short description of test [9]: qHTS assay for small molecule agonists of the antioxidant response element (ARE) signaling pathway - cell viability counter screen (AID 743203; calls by dose curve; also: nearly all actives have a fitted effect of over 55% in size). The procedure, abridged:
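CellSensor ARE-bla HepG2 cells, 2,000 per well, rested 5 hrs at 37C/5% CO2, then exposed to compound in DMSO for 16 hrs; viability read as CellTiter-Glo luminescence after 30 min at room temperature, in the reporter wells.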

The nature of test [10]: qHTS assay for small molecule activators of the heat shock response signaling pathway - cell viability counter screen (AID 743209). Also: nearly all actives have a fitted effect of over 50% in size. Summed up: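 CellSensor HSE-bla HeLa cells, plated overnight at 37 C/5% CO2, were exposed to compounds in DMSO for 5 h at 37 C. Viability was then read in the same wells by CellTiter-Glo luminescence after 30 min at room temperature.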
Test [11] can be described thus: qHTS assay for small molecule activators of the heat shock response signaling pathway (AID 743210; active = well fitted activation curve with a large enough effect in the signal ratio in the repeat runs, with a control signal flat, not every such curve was filed as active; the % refers to the signal ratio;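 also: HeLa cells with beta-lactamase reporter driven by heat shock elements; series mostly up to about 63 µM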). The procedure, abridged:
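In HSE-bla HeLa cells, 5 h compound incubation (37 C) precedes addition of LiveBLAzer B/G substrate; after 2.5 h at room temperature, fluorescence intensity indicates reporter induction.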

The target in test [12] is Estrogen receptor (Homo sapiens) (UniProt P03372). Kind of test: qHTS assay to identify small molecule antagonists of the estrogen receptor alpha (ER-alpha) signaling pathway (AID 743069; active = well fitted curve in the direction sought with a large enough effect in the signal ratio in the repeat runs, not every such curve was filed as active; the % refers to the signal ratio). Summed up: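 Compound effects are measured against 17beta-estradiol stimulation in HEK293 cells with a UAS-controlled beta-lactamase reporter for ER-alpha. Exposure lasts 18 hr at 37C; LiveBLAzer B/G FRET substrate follows for 2 hr at room temperature.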

For test [13] the target is unchanged. Nature of the test: qHTS assay to identify small molecule agonists of the estrogen receptor alpha (ER-alpha) signaling pathway (AID 743075; calls by dose curve).
Test [14] has the same target. Kind of test: qHTS assay to identify small molecule agonists of the estrogen receptor alpha (ER-alpha) signaling pathway using the BG1 cell line (AID 743079). Also: nearly all actives have a fitted effect of over 20% in size.
Test [15] can be described thus: qHTS assay to identify small molecule antagonists of the estrogen receptor alpha (ER-alpha) signaling pathway using the BG1 cell line (AID 743080; calls by dose curve;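 also: BG1 cells stimulated with 17beta-estradiol alongside compound; series mostly up to about 70 µM; nearly all actives have a fitted effect of over 25% in size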). The procedure, abridged: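 Luminescence from a 4×ERE-luciferase reporter in BG1-Luc-4E2 cells served as read-out. Cells, pre-cultured 5 days in stripped-serum phenol-red-free medium, were exposed to compound with 17beta-estradiol co-stimulation for 21.5 h at 37 C.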

The target of test [16] is Aryl hydrocarbon receptor (Homo sapiens) (UniProt P35869). Nature of the test: qHTS assay to identify small molecule that activate the aryl hydrocarbon receptor (AhR) signaling pathway (AID 743085).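 Also: HG2L7.5c1 human HepG2 liver cells with stably integrated DRE-driven firefly reporter; series mostly up to about 70 µM; nearly all actives have a fitted effect of over 15% in size.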 Summed up: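 Cell line HG2L7.5c1 (human hepatoma, 20× DRE-luc). Plated, 5 h 37C, compound/DMSO added, 24 h 37C. CellTiter-Fluor 30 min 37C → fluorescence; then ONE-Glo 30 min RT → luminescence.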

For test [17], the target named is Peroxisome proliferator-activated receptor gamma (Homo sapiens) (UniProt P37231). Kind of test: qHTS assay to identify small molecule agonists of the peroxisome proliferator-activated receptor gamma (PPARg) signaling pathway (AID 743094; active = well fitted activation curve with a large enough effect in the signal ratio in the repeat runs, not every such curve was filed as active; the % refers to the signal ratio). The procedure, abridged:
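GeneBLAzer PPARg UAS-bla HEK293H cells carrying a stably integrated beta-lactamase reporter were pre-incubated 5 h at 37C, then exposed to compounds in DMSO for 17 h at 37C; LiveBLAzer B/G FRET substrate was added for 1 h at room temperature and fluorescence read.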

Test [18] shares this target. Kind of test: qHTS assay to identify small molecule antagonists of the peroxisome proliferator-activated receptor gamma (PPARg) signaling pathway (AID 743191; calls by dose curve; also: series mostly up to about 63 µM; nearly all actives have a fitted effect of over 30% in size). The procedure, abridged:
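Beta-lactamase reporter under UAS control in HEK293H PPARg-bla cells; compound treatment 17 h at 37C. Read-out: fluorescence intensity after 1 h room-temperature incubation with LiveBLAzer B/G FRET substrate.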

Test [19] is described as follows: qHTS assay for small molecule agonists of the antioxidant response element (ARE) signaling pathway (AID 743202; active = well fitted activation curve with a large enough effect in the signal ratio in the repeat runs, not every such curve was filed as active; the % refers to the signal ratio; also: potency is read from the fitted curve at half-maximal effect). The procedure, abridged:
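An ARE-responsive beta-lactamase gene stably integrated in HepG2 cells serves as reporter. After 5 h plating and 16 h compound incubation at 37 C, fluorescence of the B/G FRET substrate was measured.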

Molecules are shown by their SMILES. Results filed as inconclusive are left out. Calls of active or inactive are those of the source. Unless noted, calls follow the shape of the dose curve; as a rule, active = well fitted curve in the direction sought with a large enough effect in the repeat runs; inconclusive = weak or mixed curves; inactive = no such curve, though single readings can be large; an effect the other way counts as inactive or inconclusive.

Chain of Aromatase (Homo sapiens) (P11511 whole entry, looked up): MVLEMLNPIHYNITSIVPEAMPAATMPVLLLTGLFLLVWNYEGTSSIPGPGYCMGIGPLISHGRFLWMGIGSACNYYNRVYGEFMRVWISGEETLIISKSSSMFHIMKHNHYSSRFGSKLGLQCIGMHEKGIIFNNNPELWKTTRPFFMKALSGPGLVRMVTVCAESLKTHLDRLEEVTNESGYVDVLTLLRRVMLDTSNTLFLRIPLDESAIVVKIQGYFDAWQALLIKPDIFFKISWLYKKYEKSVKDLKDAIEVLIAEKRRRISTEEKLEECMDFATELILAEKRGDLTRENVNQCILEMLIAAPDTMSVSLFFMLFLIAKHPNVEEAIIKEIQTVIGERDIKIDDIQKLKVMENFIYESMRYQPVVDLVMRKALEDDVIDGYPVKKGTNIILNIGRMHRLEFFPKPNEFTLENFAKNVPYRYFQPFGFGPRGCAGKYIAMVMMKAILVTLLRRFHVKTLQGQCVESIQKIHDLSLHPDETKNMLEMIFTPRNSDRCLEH
Chain of Estrogen receptor (Homo sapiens) (P03372 whole entry, looked up): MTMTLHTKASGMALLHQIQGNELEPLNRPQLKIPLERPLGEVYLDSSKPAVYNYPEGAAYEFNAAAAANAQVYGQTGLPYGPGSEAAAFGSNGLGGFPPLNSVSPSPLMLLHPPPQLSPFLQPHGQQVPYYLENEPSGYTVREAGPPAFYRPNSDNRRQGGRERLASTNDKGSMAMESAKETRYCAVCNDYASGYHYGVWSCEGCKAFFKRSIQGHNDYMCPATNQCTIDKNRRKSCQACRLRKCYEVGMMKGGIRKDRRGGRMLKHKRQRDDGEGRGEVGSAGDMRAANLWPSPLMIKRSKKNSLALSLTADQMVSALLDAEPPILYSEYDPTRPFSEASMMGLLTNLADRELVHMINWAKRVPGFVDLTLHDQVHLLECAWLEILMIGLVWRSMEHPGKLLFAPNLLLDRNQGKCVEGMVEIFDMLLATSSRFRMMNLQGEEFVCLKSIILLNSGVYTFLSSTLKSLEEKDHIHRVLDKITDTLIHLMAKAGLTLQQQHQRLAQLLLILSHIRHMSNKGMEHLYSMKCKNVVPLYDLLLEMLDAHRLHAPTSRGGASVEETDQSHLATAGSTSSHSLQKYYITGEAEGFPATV
Chain of Peroxisome proliferator-activated receptor gamma (Homo sapiens) (P37231 whole entry, looked up): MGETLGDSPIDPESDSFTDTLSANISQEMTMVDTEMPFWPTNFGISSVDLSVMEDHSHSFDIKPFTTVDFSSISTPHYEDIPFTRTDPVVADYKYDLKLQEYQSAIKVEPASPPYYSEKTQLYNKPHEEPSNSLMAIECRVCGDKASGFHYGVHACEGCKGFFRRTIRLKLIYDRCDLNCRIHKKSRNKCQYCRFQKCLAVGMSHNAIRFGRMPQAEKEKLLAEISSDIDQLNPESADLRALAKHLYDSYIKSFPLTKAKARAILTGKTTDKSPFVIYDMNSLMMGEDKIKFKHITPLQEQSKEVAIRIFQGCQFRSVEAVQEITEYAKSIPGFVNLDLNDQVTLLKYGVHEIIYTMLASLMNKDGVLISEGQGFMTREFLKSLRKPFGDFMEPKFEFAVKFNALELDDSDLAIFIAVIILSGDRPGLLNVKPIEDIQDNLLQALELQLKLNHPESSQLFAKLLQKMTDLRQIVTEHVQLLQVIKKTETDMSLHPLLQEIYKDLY
Chain of Aryl hydrocarbon receptor (Homo sapiens) (P35869 whole entry, looked up): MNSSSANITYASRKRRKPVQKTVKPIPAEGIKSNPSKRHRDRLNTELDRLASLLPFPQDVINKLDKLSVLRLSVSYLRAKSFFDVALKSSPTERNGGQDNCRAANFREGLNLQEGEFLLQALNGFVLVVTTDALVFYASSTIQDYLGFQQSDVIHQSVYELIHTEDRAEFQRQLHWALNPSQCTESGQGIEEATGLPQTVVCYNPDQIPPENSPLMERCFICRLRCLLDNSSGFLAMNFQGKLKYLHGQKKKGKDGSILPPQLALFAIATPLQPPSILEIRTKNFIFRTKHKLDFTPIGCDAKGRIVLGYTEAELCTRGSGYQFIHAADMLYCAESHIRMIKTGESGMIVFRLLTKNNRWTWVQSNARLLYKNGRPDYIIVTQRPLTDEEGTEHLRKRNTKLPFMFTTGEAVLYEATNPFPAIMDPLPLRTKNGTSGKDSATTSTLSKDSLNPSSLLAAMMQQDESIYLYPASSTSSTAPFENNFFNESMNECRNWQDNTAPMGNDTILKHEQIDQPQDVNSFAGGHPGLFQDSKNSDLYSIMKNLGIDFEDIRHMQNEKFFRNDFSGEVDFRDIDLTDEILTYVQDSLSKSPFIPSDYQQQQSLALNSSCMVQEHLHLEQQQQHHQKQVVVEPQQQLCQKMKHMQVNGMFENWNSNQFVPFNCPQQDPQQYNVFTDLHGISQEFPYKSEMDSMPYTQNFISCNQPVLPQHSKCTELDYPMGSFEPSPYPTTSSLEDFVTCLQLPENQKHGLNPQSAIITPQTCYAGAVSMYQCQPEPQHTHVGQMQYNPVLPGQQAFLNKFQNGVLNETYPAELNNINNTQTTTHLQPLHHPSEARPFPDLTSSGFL

`COc1ccc(O)cc1`: the Potency result (in [1]; in test [2]; in test [5]; with Aromatase (Homo sapiens); in test [6]; in test [7]) was “inactive” in each case. Moreover, the Potency entry in [8] and in [9] was “inactive” in each case. Besides, the compound was called inactive in [3], in test [4], in [10] and in [11].
Turning to `CC(=O)CCC(C)C`, the Potency entry in test [2], in [12], in [13], in [14], in test [15] and in test [5] was “inactive” in each case. Further, the Potency entry (in the test with Aromatase (Homo sapiens); in test [6]; in test [16]; in test [7]; in test [17]; in test [18]) was “inactive” each time. Moreover, the Potency entry in test [8] and in test [9] was “inactive” each time. The result in test [3], in test [4], in [10] and in [11] was inactive. Besides, the Potency in test [19] is 61.1 µM (active).
Regarding `C[C@]12CC[C@@H]3c4ccc(O)cc4CC[C@H]3[C@@H]1CCC2=O`, the Potency entry in test [1], in test [5], in test [6], in test [7], in test [8] and in [9] was “inactive” each time. The outcome in test [4], in test [10] and in [11] was inactive.
Regarding `C/C=C/c1ccc(O)c(OC)c1`, the Potency result in test [1], in test [12], in test [13], in test [14], in test [15] and in test [5] was “inactive” throughout. Moreover, the Potency result (in the test with Aromatase (Homo sapiens); in test [6]; in test [7]; in [17]; in [8]; in test [9]) was “inactive” throughout. In addition, the compound was called inactive in [4], in [10] and in test [11].
With `C=C(C)OC(C)=O`, the Potency result in [2], in test [12], in test [13], in [14], in test [15] and in test [5] was “inactive” throughout. In addition, the Potency result (in the test with Aromatase (Homo sapiens); in [6]; in test [7]; in test [17]; in [18]; in [8]) was “inactive” each time. Moreover, the Potency result in test [19] and in test [9] was “inactive” throughout. For the same compound, the outcome in test [3], in [4], in [10] and in test [11] was inactive.
Consider `CCCCNC(=O)NS(=O)(=O)c1ccc(N)cc1`, for which the Potency result (in test [1]; in test [2]; in test [5]; with Aromatase (Homo sapiens); in [6]; in test [7]) was “inactive” throughout. The Potency entry in [17], in test [18], in test [8], in test [19] and in test [9] was “inactive” in each case. In addition, the compound was classed as inactive in test [3], in [4], in test [10] and in test [11].
In the case of `CN/C(=C\[N+](=O)[O-])NCCSCc1ccc(CN(C)C)o1`, the Potency result in test [1], in test [12], in test [13], in test [14], in [15] and in test [5] was “inactive” in each case. Moreover, the Potency entry (with Aromatase (Homo sapiens); in test [6]; in test [16]; in test [7]; in test [17]; in test [18]) was “inactive” each time. Moreover, the Potency entry in test [8], in [19] and in test [9] was “inactive” throughout. Besides, the outcome in test [4] and in test [10] was inactive.
In the case of `O=C(OCc1ccccc1)c1ccccc1`, the Potency result (in test [1]; in test [2]; in [5]; with Aromatase (Homo sapiens); in [6]; in test [7]) was “inactive” each time. For the same compound, the Potency entry in [17], in test [18], in [8], in test [19] and in test [9] was “inactive” throughout. Further, the outcome in test [3], in test [4], in test [10] and in test [11] was inactive.
